# Source: PubChem BioAssay (Tox21)
# “And” between values parts separate entries of the source, which are not always exact repeats. Equal values may be shown once. Results filed as inconclusive are left out. Where a call stands in place of a potency, no number is given. Where a structure was tested more than once in an assay, its records may differ in their call. The source made the active and inactive calls. Unless noted, calls come from the whole dose curve; as a rule, active = well fitted curve in the direction sought with a large enough effect in the repeat runs; inconclusive = weak or mixed curves; inactive = no such curve, though single readings can be large; an effect the other way counts as inactive or inconclusive.
# Legend:
# [1] = A CellTox Green Cytotoxicity Assay to monitor cytotoxicity in HEK293 cells - 32 hour (AID 1224881); note: nearly all actives have a fitted effect of over 40% in size
# Method in brief: (§1)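 Dead-cell fluorescence measured kinetically: asymmetric cyanine dye, HEK293, 600 cells/well, 5 h settle, 23 nL cpd/DMSO, 37 C, reads 0–40 h every 8 h.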
# [2] = A CellTox Green Cytotoxicity Assay to monitor cytotoxicity in HepG2 cells - 0 hour (AID 1224882); note: nearly all actives have a fitted effect of over 35% in size
# Method in brief: (§2)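 First, HepG2 cells (600/well) mixed with reagent were plated; second, after 5 h at 37 C they received compounds via pintool; third, fluorescence was measured at 0 h through 40 h at 8 h intervals.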
# [3] = A CellTox Green Cytotoxicity Assay to monitor cytotoxicity in HepG2 cells - 32 hour (AID 1224883); note: nearly all actives have a fitted effect of over 50% in size
# Method in brief: as §2
# [4] = A CellTox Green Cytotoxicity Assay to monitor cytotoxicity in HEK293 cells - 8 hour (AID 1224884); note: nearly all actives have a fitted effect of over 35% in size; note: potency is the fitted concentration of half-maximal effect
# Method in brief: as §1
# [5] = qHTS RealTime-Glo MT Cell Viability Assay in HepG2 cells - 16 hour (AID 1224885); note: nearly all actives have a fitted effect of over 50% in size
# Method in brief: (§3)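 Tox21 10K library screened in qHTS format on HepG2 cells carrying RealTime-Glo reagents. Compounds were added after a 5 h preincubation, and the luminescent signal from continuous culture was measured repeatedly during 40 h treatment.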
# [6] = qHTS RealTime-Glo MT Cell Viability Assay in HEK293 cells - 24 hour (AID 1224886); note: nearly all actives have a fitted effect of over 50% in size; note: potency is the fitted concentration of half-maximal effect
# Method in brief: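 Luminescence generated by NanoLuc from substrate produced by living HEK293 cells served as the viability signal. Each value reflects the reading at its stated time point during continuous 40 h compound exposure at 37 C.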
# [7] = qHTS RealTime-Glo MT Cell Viability Assay in HEK293 cells - 8 hour (AID 1224887); note: nearly all actives have a fitted effect of over 50% in size; note: potency is the fitted concentration of half-maximal effect
# Method in brief: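 600 HEK293 cells per well, dispensed already mixed with RealTime-Glo MT reagents. Compound dosing came 5 h later. The same wells were read for luminescence at 0, 8, 16, 24, 32 and 40 h of exposure at 37 C.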
# [8] = A CellTox Green Cytotoxicity Assay to monitor cytotoxicity in HEK293 cells - 16 hour (AID 1224888); note: nearly all actives have a fitted effect of over 35% in size
# Method in brief: as §1
# [9] = qHTS RealTime-Glo MT Cell Viability Assay in HepG2 cells - 0 hour (AID 1224889); note: nearly all actives have a fitted effect of over 50% in size
# Method in brief: as §3
# [10] = A CellTox Green Cytotoxicity Assay to monitor cytotoxicity in HepG2 cells - 8 hour (AID 1224890); note: nearly all actives have a fitted effect of over 45% in size
# Method in brief: as §2
# [11] = qHTS assay to identify small molecule antagonists of the estrogen receptor alpha (ER-alpha) signaling pathway using the BG1 cell line in the presence of 0.1 nM 17-beta-estradiol - cell viability counter screen (AID 1259241); note: nearly all actives have a fitted effect of over 40% in size; note: potency is the fitted concentration of half-maximal effect
# Method in brief: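 VM7Luc4E2, 4,000 cells/well, phenol red-free medium + 10% charcoal-stripped FBS; 24 hr plating; cpd + 0.1 nM E2 final, 22 hr 37C/5% CO2; CellTiter-Fluor 30 min, fluorescence.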
# [12] = qHTS assay to identify small molecule antagonists of the androgen receptor (AR) signaling pathway using the MDA cell line in the presence of 0.5 nM R1881 - cell viability counter screen (AID 1259242); note: nearly all actives have a fitted effect of over 45% in size; note: potency is the fitted concentration of half-maximal effect
# Method in brief: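 qHTS format. MDA-kb2 (MMTV-luc, AR/GR responsive) + cpd + 0.5 nM R1881 final, 16 hr 37C/0% CO2 → CellTiter-Fluor 30 min → fluorescence intensity.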
# [13] = qHTS assay to identify small molecule HDAC inhibitors (AID 1259364);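 note: wild-type HCT-116 cells with endogenous class I/II HDAC activity; top concentration of the series differs between compounds; nearly all actives have a fitted effect of over 45% in size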
# Method in brief: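 Quantitative high-throughput format: overnight-seeded HCT-116 cells got compounds for 2 hr at 37C; HDAC-Glo I/II reagent added, 30 min RT, luminescence measured.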
# [14] = qHTS assay to identify small molecule agonists of the sonic hedgehog signaling (Shh) pathway - cell viability counter screen (AID 1259366); note: nearly all actives have a fitted effect of over 50% in size; note: potency is the fitted concentration of half-maximal effect
# Method in brief: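 Cytotoxicity counter screen run in the same wells as the Shh reporter assay. NIH/3T3 cells carrying a Gli1 response element–driven luciferase were treated with DMSO-dissolved compounds for 24hr, and live-cell protease activity was measured with CellTiter-Fluor.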
# [15] = qHTS assay to identify small molecule antagonists of the sonic hedgehog signaling (Shh) pathway - cell viability counter screen (AID 1259367); note: nearly all actives have a fitted effect of over 55% in size; note: potency is the fitted concentration of half-maximal effect
# Method in brief: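 Fluorescence read-out (CellTiter-Fluor, 1 hr at 37C) taken after 23 hr compound treatment of 3T3 Gli1-Luc cells stimulated with conditioned medium. Cells were seeded at 2,000 per well and pre-incubated 4 hr.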
# [16] = qHTS assay to identify small molecule agonists of the sonic hedgehog signaling (Shh) pathway (AID 1259368; calls by dose curve;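 note: NIH/3T3-derived 3T3Gli1-Luc cells carrying a stable Gli1-driven firefly luciferase reporter; series mostly up to about 92 µM; nearly all actives have a fitted effect of over 15% in size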)
# Method in brief: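 Quantitative high-throughput format using a Gli1-driven firefly luciferase reporter line derived from NIH/3T3 cells. After a 24 hr compound treatment at 37 C and 5% CO2, luminescence reported Gli1 response element activity.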
# [17] = qHTS assay to identify small molecule phospholipidosis (PLD) inducers (AID 1259344; active = well fitted curve in the direction sought with a large enough effect; an effect the other way counts as inactive or inconclusive)
# Method in brief: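 Read-out is LipidTOX Red fluorescence (ex 595/em 615) imaged in HepG2 cells after 24 h compound exposure at 37 C, with Hoechst nuclear counterstain (ex 352/em 461) allowing per-cell normalisation.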
# [18] = qHTS assay to identify small molecule HDAC inhibitors - cell viability counter screen (AID 1259365)
# Method in brief: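 Luminescence from CellTiter-Glo, developed 30min at room temperature, reports viability of wild-type HCT-116 cells treated 2hr with compounds at 37 C and 5% CO2 after overnight plating.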
# [19] = target: Estrogen receptor (Homo sapiens) (UniProt P03372); experiment: qHTS assay to identify small molecule antagonists of the estrogen receptor alpha (ER-alpha) signaling pathway using the BG1 cell line in the presence of 0.1 nM 17-beta-estradiol (AID 1259244); note: nearly all actives have a fitted effect of over 50% in size; note: potency is the fitted concentration of half-maximal effect
# Chain of Estrogen receptor (Homo sapiens) (P03372 whole entry, looked up): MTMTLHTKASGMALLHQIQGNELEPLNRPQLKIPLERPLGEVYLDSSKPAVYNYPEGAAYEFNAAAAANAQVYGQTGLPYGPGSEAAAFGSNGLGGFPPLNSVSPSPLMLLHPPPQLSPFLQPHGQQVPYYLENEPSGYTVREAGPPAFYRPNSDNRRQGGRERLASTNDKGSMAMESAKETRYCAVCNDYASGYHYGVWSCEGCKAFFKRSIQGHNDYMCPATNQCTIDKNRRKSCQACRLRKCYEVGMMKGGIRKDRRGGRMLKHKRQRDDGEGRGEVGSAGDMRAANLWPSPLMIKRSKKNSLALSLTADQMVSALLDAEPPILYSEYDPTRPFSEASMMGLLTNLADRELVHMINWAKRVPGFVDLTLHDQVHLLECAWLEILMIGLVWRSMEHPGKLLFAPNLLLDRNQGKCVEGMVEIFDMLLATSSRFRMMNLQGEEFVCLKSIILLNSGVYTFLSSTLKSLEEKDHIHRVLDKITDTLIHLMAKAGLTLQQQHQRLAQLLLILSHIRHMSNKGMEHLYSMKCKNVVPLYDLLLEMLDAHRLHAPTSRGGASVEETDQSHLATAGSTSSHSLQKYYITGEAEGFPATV
# Method in brief: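 Reporter is a stably transfected luciferase under four estrogen responsive elements in VM7Luc4E2 cells expressing native full-length ER-alpha; inhibition of 0.1 nM (final) 17beta-estradiol-driven signal over 22 h is read by luminescence.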
# [20] = target: Androgen receptor (Homo sapiens) (UniProt P10275); experiment: qHTS assay to identify small molecule antagonists of the androgen receptor (AR) signaling pathway using the MDA cell line in the presence of 0.5 nM R1881 (AID 1259243); note: nearly all actives have a fitted effect of over 50% in size
# Chain of Androgen receptor (Homo sapiens) (P10275 whole entry, looked up): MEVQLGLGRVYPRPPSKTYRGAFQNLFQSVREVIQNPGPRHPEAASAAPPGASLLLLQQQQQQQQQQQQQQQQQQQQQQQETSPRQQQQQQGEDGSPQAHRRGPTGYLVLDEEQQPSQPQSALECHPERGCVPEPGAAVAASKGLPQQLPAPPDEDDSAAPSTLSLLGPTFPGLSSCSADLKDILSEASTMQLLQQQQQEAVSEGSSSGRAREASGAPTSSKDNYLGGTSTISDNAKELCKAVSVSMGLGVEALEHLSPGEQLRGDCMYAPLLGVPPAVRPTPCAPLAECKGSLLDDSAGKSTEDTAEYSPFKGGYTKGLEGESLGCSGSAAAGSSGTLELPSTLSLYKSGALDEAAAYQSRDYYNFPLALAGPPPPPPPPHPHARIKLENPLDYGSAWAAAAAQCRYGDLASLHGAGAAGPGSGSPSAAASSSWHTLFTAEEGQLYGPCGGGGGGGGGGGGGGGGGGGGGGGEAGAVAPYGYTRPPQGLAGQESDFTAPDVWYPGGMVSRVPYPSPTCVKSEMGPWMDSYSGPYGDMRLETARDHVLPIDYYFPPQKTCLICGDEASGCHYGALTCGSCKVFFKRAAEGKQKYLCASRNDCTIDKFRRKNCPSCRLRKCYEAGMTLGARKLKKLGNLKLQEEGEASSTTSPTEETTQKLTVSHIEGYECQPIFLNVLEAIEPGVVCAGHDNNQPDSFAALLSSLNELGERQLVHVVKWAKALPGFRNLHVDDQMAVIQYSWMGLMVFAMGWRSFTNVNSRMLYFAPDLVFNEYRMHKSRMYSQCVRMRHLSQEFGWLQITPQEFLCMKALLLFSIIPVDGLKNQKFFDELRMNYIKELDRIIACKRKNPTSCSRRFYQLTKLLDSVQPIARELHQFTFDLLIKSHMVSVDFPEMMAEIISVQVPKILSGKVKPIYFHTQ
# Method in brief: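 Antagonist mode quantitative HTS in MDA-kb2 MMTV-luciferase cells, agonist R1881 at 0.5 nM final, 16 hr exposure at 37C and 0% CO2, luminescent detection.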
compound,measurement,setting,value
CC(=O)C(=O)O,Potency,[1],inactive
same,Potency,[2],inactive
same,Potency,[3],inactive
same,Potency,[4],inactive
same,Potency,[5],inactive
same,Potency,[6],inactive
same,Potency,[7],inactive
same,Potency,[8],inactive
same,Potency,[9],inactive
same,Potency,[10],inactive
same,Potency,[11],inactive
same,Potency,[12],inactive
same,Potency,[13],inactive
same,Potency,[14],inactive
same,Potency,[15],inactive
same,outcome,[16],inactive
COc1ccc(CN(CCN(C)C)c2ccccn2)cc1,Potency,[1],inactive
same,Potency,[2],inactive
same,Potency,[3],inactive
same,Potency,[4],inactive
same,Potency,[8],inactive
same,Potency,[10],inactive
same,Potency,[11],inactive
same,Potency,[12],inactive
same,Potency,[17],inactive
same,Potency,[13],inactive
same,Potency,[18],inactive
same,Potency,[14],inactive
same,Potency,[15],inactive
same,outcome,[16],inactive
COc1ccc(C(Cl)=C(c2ccc(OC)cc2)c2ccc(OC)cc2)cc1,Potency,[1],inactive
same,Potency,[3],inactive
same,Potency,[4],inactive and 43.6 µM (active)
same,Potency,[5],inactive
same,Potency,[6],inactive
same,Potency,[7],inactive
same,Potency,[8],inactive
same,Potency,[9],inactive
same,Potency,[10],inactive
same,Potency,[11],inactive
same,Potency,[12],inactive
same,Potency,[19],2.72 µM (active) and 7.7 µM (active) and 2.11 µM (active)
same,Potency,[17],inactive
same,Potency,[13],inactive
same,Potency,[18],inactive
same,Potency,[14],inactive
same,Potency,[15],inactive
same,outcome,[16],inactive
CN(C)CCOC(c1ccccc1)c1ccccc1,Potency,[1],inactive
same,Potency,[2],inactive
same,Potency,[3],inactive
same,Potency,[4],inactive
same,Potency,[5],inactive
same,Potency,[6],inactive
same,Potency,[7],inactive
same,Potency,[8],inactive
same,Potency,[10],inactive
same,Potency,[11],inactive
same,Potency,[12],inactive
same,Potency,[20],inactive
same,Potency,[19],inactive
same,Potency,[17],inactive
same,Potency,[13],inactive
same,Potency,[14],inactive
same,Potency,[15],inactive
same,outcome,[16],inactive
Nc1c(N=Nc2ccc(-c3ccc(N=Nc4cc(S(=O)(=O)O)c5ccccc5c4N)cc3)cc2)cc(S(=O)(=O)O)c2ccccc12,Potency,[1],inactive
same,Potency,[2],inactive
same,Potency,[3],inactive
same,Potency,[4],inactive
same,Potency,[6],43.6 µM (active)
same,Potency,[7],24.5 µM (active)
same,Potency,[8],inactive
same,Potency,[10],inactive
same,Potency,[11],12.2 µM (active)
same,Potency,[12],27.3 µM (active)
same,Potency,[17],inactive
same,Potency,[13],inactive
same,Potency,[14],17.2 µM (active)
same,Potency,[15],15.3 µM (active)
same,outcome,[16],inactive
Oc1ccccc1,Potency,[1],inactive
same,Potency,[2],inactive
same,Potency,[3],inactive
same,Potency,[4],inactive
same,Potency,[5],inactive
same,Potency,[6],inactive
same,Potency,[7],inactive
same,Potency,[8],inactive
same,Potency,[9],inactive
same,Potency,[10],inactive
same,Potency,[11],inactive
same,Potency,[12],inactive
same,PLD induction,[17],0.811% [at 7.66 µM] (inactive)
same,Potency,[13],inactive
same,Potency,[14],inactive
same,Potency,[15],inactive
same,outcome,[16],inactive
